High-throughput results (PubChem BioAssay)
TDP1 cell CPT: growth inhibition of DT40 Tdp1-/-;hTDP1 cells with camptothecin (screen for TDP1 inhibitors); chicken DT40 Tdp1-/-;hTDP1 cells + 20 nM CPT, ATP luminescence, 48 h; Potency, µM (titrated, usually from 46.2 µM), actives largely listed as inhibitors; 420,000 tested, 12% active; note: nearly all actives have a fitted effect of over 55% in size
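Chicken DT40 Tdp1-/- cells stably complemented with human TDP1 were seeded at 400 cells/well in medium containing 20 nM camptothecin, exposed to pin-transferred compounds, and grown at 37 °C for at least 48 hr. Viability was read as ATP luminescence.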
Gal4-VP16 FLuc: counter-screen for ROR gamma inhibitors: Gal4-VP16 reporter; 310,000 tested, 3.5% active; AID 2546; Potency, µM (top dose mostly 53.6 µM), usual class: inhibitors; Drosophila S2 Gal4-VP16 UAS-luciferase, luminescence, 20 h;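 note: Gal4-VP16 expression switched on by copper sulfate through the metallothionein promoter; nearly all actives have a fitted effect of over 50% in size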
ELG1 DNA repair: inhibitors of ELG1-dependent DNA repair in HEK293T cells. HEK293T ELG1-luciferase reporter, luminescence, 16 h; DNA damage induced by 5-fluorouridine. Potency, µM (series often up to 46.1 µM), hits mostly inhibitors. 330,000 tested, 2.3% active. AID 504467; note: nearly all actives have a fitted effect of over 55% in size
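Reporter activity after DNA damage by 5-fluorouridine is monitored. Compound-treated cells incubate 16 hr at 37 °C, then ONE-Glo is added for 30 min before luminescence reading.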
TDP1 cell noCPT: qHTS for Inhibitors of human tyrosyl-DNA phosphodiesterase 1 (TDP1): qHTS in cells in absence of CPT. DT40 Tdp1-/- hTDP1 cells, no CPT, ATP luminescence, 48 h. Potency, µM (top dose mostly 46.2 µM), usual class: inhibitors. 420,000 tested, 15% active. AID 686978, 2013; note: nearly all actives have a fitted effect of over 55% in size
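Luminescent ATP content (CellTiter-Glo) served as the growth readout. Knockout chicken DT40 cells expressing human TDP1 were exposed to compounds without camptothecin for a minimum 48 hr at 37 °C.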
IL-1B inflam inh: inhibitors of inflammasome signaling (IL-1 beta secretion); THP-1 LPS/ATP IL-1B secretion, AlphaLISA, 16 h; active compounds read low; activity change, % at 57.5 µM; 360,000 tested, 4.7% active; AID 743279; in the data active = activity change below about -50%; inconclusive = mostly about -30% to -49%
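Secreted IL-1B measured by AlphaLISA bead assay after 16 h compound exposure of THP-1 cells; compounds (final up to 57.5 uM) added 1 h before LPS (250 ng/mL) and ATP (1.25 mM) stimulation; lower signal means less secretion.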
RORgamma inh: blocks mouse ROR gamma transcriptional activity; P51450; Drosophila S2 Gal4-RORgamma UAS-luciferase reporter, 20 h; Potency, µM (titrated, usually from 53.6 µM), actives largely listed as inhibitors; 310,000 tested, 5.4% active; AID 2551; note: nearly all actives have a fitted effect of over 60% in size
Target sequence (P51450 whole entry, looked up, the tested form may be a part): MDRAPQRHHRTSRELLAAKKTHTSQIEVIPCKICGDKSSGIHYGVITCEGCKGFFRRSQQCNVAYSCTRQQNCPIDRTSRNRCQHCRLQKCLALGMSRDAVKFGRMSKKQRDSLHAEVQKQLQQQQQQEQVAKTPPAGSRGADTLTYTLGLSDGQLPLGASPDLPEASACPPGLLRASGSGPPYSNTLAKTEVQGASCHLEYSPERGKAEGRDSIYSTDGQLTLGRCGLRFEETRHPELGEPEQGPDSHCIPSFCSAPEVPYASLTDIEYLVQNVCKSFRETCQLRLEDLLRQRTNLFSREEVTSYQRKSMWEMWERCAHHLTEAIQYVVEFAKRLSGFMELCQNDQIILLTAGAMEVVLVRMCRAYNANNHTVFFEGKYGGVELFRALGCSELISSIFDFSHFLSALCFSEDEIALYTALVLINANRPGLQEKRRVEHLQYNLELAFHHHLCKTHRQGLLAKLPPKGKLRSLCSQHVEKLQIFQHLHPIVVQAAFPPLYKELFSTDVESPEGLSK
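Using a luciferase readout, inhibitors were identified by reduced reporter activity in Drosophila cells coexpressing a copper-inducible Gal4–ROR gamma fusion and UAS-driven Photinus luciferase, incubated 20 hr after 700 uM copper sulfate.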
A number is an active result; – = inactive; ? = inconclusive; · = not tested or not shown; ! = not confirmed by another sample; [ ] = another dose, or the depositor's remark. The list is not random: actives were taken first. Their share in the collection is about 21%. Unless noted, calls come from the whole dose curve; as a rule, active = well fitted curve in the direction sought with a large enough effect; inconclusive = small, poorly fitted or top-dose-only effect, or another doubt; inactive = no such curve, though single readings can be large; an effect the other way counts as inactive or inconclusive.

SMILES | TDP1 cell CPT | Gal4-VP16 FLuc | ELG1 DNA repair | TDP1 cell noCPT | IL-1B inflam inh | RORgamma inh
Cc1cccc(C(=O)Nc2nnc(COc3ccccc3)s2)c1 | ? | – | – | ? | – | –
CCOc1ccc(Cc2n[nH]c(=S)n2N)cc1 | – | – | – | – | – | –
Nc1nc2sc3c(c2cc1C(=O)NCC(=O)O)CCCC3 | – | ? | – | – | – | 10µM
CC1=C(C(=O)Nc2ccccc2)C(c2cccc(Cl)c2)n2nc(SCC(=O)c3ccc(C)cc3)nc2N1 (configuration not stated) | – | · | · | – | · | ·
CSc1cccc(NC(=O)CCc2ccccc2)c1 | – | – | – | – | ? | –
O=C(N/N=C/c1cccs1)c1c[nH]c2ccccc12 | ? | – | ? | 12µM | – | ?
CN(C)c1ccc(CNC(=O)[C@@]2(C)C=C[C@@H](Cc3ccccc3)N2C)cc1 | · | – | · | · | · | –
CCOc1ccc(-c2csc(NC(=O)C3CCCO3)n2)cc1 (configuration not stated) | ? | –[0.365 µM] | – | ? | – | –
COC(=O)c1ccc(Nc2nnc(-c3ccc(C)c(S(=O)(=O)NCC4CCCO4)c3)c3ccccc23)cc1 (configuration not stated) | 23.1µM | – | ? | 23.1µM | -63.1 | –
Nc1ncnc(N)c1N=Nc1ccccc1 | 23µM | – | – | 3.3µM | -60 | –
COc1cc(C2C(C#N)=C(N)Oc3c2ccc2ccccc32)ccc1OCC(=O)Nc1ccccc1C (configuration not stated) | 20.6µM | – | ? | 25.9µM | – | –
Cn1c(N)c(N=O)c(=O)n(C)c1=S | – | · | · | ? | – | ·
O=C(CNC(=O)c1ccccc1Cl)OCc1cc(=O)n2ccsc2n1 | – | · | · | – | · | ·
COc1ccc(CNC(=O)COC(=O)c2ccccc2OCC(=O)Nc2ccc(SC(F)F)cc2)cc1 | ? | – | – | ? | – | –
COC(=O)[C@H]1C[C@@]2(O)CN(S(=O)(=O)c3ccc(C)cc3)C[C@@]2(OC(=O)NCc2ccco2)C[C@H]1C(=O)OC | – | · | · | – | – | ·
O=C(NN1CCOCC1)c1cc(-c2cccc(Cl)c2)nc2ccccc12 | ? | – | – | ? | – | –
COc1ccc(O)c(/C=N/NC(=O)CSc2nnc(C)n2-c2ccccc2)c1 | 16µM | – | ? | 18µM | – | 7.9µM
COc1ccc(CN2CC(=O)N3[C@H]4c5cc(C)ccc5OC[C@@H]4[C@H](c4ccccc4)[C@]3(C)C2=O)cc1 | ? | · | ? | 21µM | – | ·
COc1ccc(C)cc1NC(=O)c1sc2nc(-c3ccc(F)cc3)cn2c1C | – | · | · | – | · | ·
O=C(CSc1nc2ccccc2nc1N1CCCCC1)N1CCN(c2ccccc2)CC1 | 21µM | – | – | ? | – | –
CCOC(=O)C1=C(CCc2ccccc2)NC(=O)NC1c1ccc(C#N)cc1 (configuration not stated) | ? | · | · | ? | – | ·
CC(=O)Nc1cccc(C(=O)OCC(=O)NNC(=O)c2cccs2)c1 | – | · | – | – | – | ·
NC(=S)N/N=C/c1cccc(O)c1O | 0.58µM | ? | – | 0.92µM | – | 7.1µM
Cc1ccc(CCN2CC(C(=O)NCCCN3CCC(C)CC3)CC2=O)cc1 (configuration not stated) | ? | – | ? | ? | – | –
COc1cc2nc3n(c(=O)c2cc1OC)-c1cc2ccccc2cc1C(=O)NC3Cc1ccccc1 (configuration not stated) | ? | · | · | 16µM | – | ·
SMILES | TDP1 cell CPT | Gal4-VP16 FLuc | ELG1 DNA repair | TDP1 cell noCPT | IL-1B inflam inh | RORgamma inh
O=C(Nc1ccc(-c2nc3cc(NC(=O)c4ccc(Cl)cc4)ccc3o2)cc1)c1ccc(Cl)cc1 | – | · | · | 4.11µM | · | ·
C#CCNC(=O)C1=C[C@H](c2cn(C(C)=O)c3ccccc23)[C@@H](CCCO)[C@H](OCC)O1 | – | – | – | – | – | –
CCOc1ccc(CCNc2ncnc3onc(-c4ccc(F)cc4)c23)cc1OCC | ? | · | · | 23µM | · | ·
O=C(Nc1cccc(-c2cccc(Cl)c2)c1)C1CCN(CC2CCOC2)CC1 (configuration not stated) | ? | – | – | ? | – | ?
CC(C)=CC(=O)O[C@@H]1Cc2cc3ccc(=O)oc3cc2OC1(C)C | ? | · | ? | ? | – | ·
COc1ccccc1C1=Nn2c(nnc2-c2ccccc2C)SC1 | · | – | · | · | · | ?
CN(C)c1ccc(NS(=O)(=O)c2ccc(Cl)cc2)cc1 | 18µM | – | – | ? | – | –
CN(C(=O)COC(=O)c1cnc(Cl)c(Cl)c1)C1CCCCC1 | – | · | ? | – | -96 | ·
CCN(C[C@H]1N[C@@](Cc2ccccc2)(C(=O)OC)[C@H]2C(=O)N(Cc3ccccc3)C(=O)[C@@H]12)S(=O)(=O)c1ccc(F)cc1 | 18µM | · | – | ? | – | ·
CCn1cc(C(=O)NCC(C)C)c(=O)c2cc(F)c(N3CCN(C(=O)c4ccco4)CC3)cc21 | ? | – | – | 21µM | – | –
O=C(Oc1ccccc1)C1O[C@@H]1c1ccccc1 (some centres not stated) | · | – | · | · | · | –
O=S1(=O)N=C(Nc2ccc(O)cc2)c2ccccc21 | – | – | – | – | – | –
COc1ccc(C(=O)N2CCN(c3nc4c(C)c(Cl)ccc4s3)CC2)c(OC)c1 | 16µM | · | · | 9.2µM | · | ·
COc1ccc(Nc2c(-c3ccc(C)o3)nc3ccc(Cl)cn23)cc1 | 7.3µM | · | · | 18µM | · | ·
Cc1cccc(NC(=S)NNC(=O)c2csc(C)c2)c1 | – | ? | ? | ? | – | 5µM
CCNc1nc(NCC)n2c(SCC(=O)c3ccc(C(C)C)cc3)nnc2n1 | 23µM | – | ? | 26µM | – | –
COc1ccc(CNCc2ccc(OC)c3ccccc23)cc1 | ? | – | – | ? | -76.4 | –
O=C(COC(=O)c1ccccc1OCc1ccccc1Cl)NCC1CCCO1 (configuration not stated) | ? | · | ? | ? | -50.8 | ·
CCn1cc(CN2CCC(n3nccc3NC(=O)c3ccccc3OC)CC2)cn1 | – | ? | – | – | – | –
CN1C(=O)/C(=C/c2ccc(OCc3ccccc3F)cc2)NC1=S | – | – | – | – | – | ?
CC1(C)Nc2cccc3c(N=Nc4ccc(N=Nc5ccccc5)c5ccccc45)ccc(c23)N1 | ? | · | · | 11.2µM | · | ·
COc1ccc(OCCN2CCC(C(=O)NC(c3ccccc3)c3ccc4ccccc4n3)CC2)cc1 (configuration not stated) | ? | · | · | ? | -80 | ·
O=C(Cc1nn[nH]n1)c1ccccc1O | – | – | – | – | – | –
Cc1ccccc1NC(=O)N1CCc2cc(S(=O)(=O)N3CCC(C)CC3)ccc21 | – | · | · | – | · | ·
